Source: PubChem BioAssay
Mtb bLac sens – beta-lactam sensitization of Mtb H37Rv, H37Rv | hit rate 0.27% among 330,000 | inhibition, % at 25 µM | M. tuberculosis H37Rv growth with meropenem, percent inhibition; call rule not given here;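 note: growth measured after seven days incubation then overnight dye step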
UGM FP inh – M. tuberculosis UGM enzyme inhibitors, primary screen, biochemical, fluorescence polarization, single point. purified UGM, fluorescence polarization probe displacement. inhibition, % at 10 µM. hit rate 0.06% among 320,000. AID 504406, 2011; in the data active = inhibition above about 10%, passing the limit was not always enough
Target sequence (P9WIQ1 whole entry, looked up): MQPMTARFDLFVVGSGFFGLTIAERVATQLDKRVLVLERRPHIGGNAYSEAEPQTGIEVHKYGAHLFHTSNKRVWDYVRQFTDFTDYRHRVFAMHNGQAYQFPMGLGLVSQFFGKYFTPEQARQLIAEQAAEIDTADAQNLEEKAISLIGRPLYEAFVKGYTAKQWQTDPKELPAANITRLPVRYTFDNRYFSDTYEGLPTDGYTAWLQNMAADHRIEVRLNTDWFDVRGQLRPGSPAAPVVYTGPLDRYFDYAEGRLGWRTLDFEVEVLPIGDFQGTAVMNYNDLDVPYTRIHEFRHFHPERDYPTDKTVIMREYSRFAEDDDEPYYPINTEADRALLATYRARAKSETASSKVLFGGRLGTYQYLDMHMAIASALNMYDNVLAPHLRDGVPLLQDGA
FadD28 binding – inhibitors of FadD28 bisubstrate probe binding, primary screen, biochemical, fluorescence polarization, single point. hit rate 0.22% among 360,000. Mycobacterium tuberculosis FadD28 fatty-acid-AMP ligase. inhibition, % at 12.5 µM; in the data active = inhibition above about 8.5%, passing the limit was not always enough
Rv3671c protease – Rv3671c serine protease inhibitors, primary screen, biochemical, fluorescence polarization, M. tuberculosis H37Rv | inhibition, % at 5.96 µM | hit rate 0.048% among 320,000 | AID 2606, 2010; in the data active = inhibition above about 38%;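 note: extracellular domain of Rv3671c used as enzyme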
GDH-TPI inh – GDH-TPI coupling enzyme inhibitors, primary screen, artefact control for M. tuberculosis FBA inhibitor project, biochemical, absorbance, full deck | GDH-TPI coupled enzyme counterscreen, NADH absorbance | inhibition, % at 4.8 µM | hit rate 1.2% among 360,000 | AID 588335, 2011; in the data active = inhibition above about 30%
FBA Mtb inh – Mtb FBA enzyme inhibitors, primary screen, biochemical, fluorescence, strain H37Rv. purified M. tuberculosis FBA, fluorescence read-out. hit rate 2.3% among 360,000. inhibition, % at 1 µM. Fructose-bisphosphate aldolase (Mycobacterium tuberculosis (strain ATCC 25618 / H37Rv)), …; in the data active = inhibition above about 27%
Hits are given with their value; 0 = inactive; - = no result shown; + = active, no number. In the library only some 3.7% were active in any assay of this set; here they are far more common.

SMILES	Mtb bLac sens	UGM FP inh	FadD28 binding	Rv3671c protease	GDH-TPI inh	FBA Mtb inh
CCCCNC(=O)c1cn(CC(C)C)c(=O)c2c1c1ccccc1n2C	0	0	0	0	0	0
CCOC(=O)C(C)N1N=C(/C=C/c2ccc(OC)cc2)CCC1=O (configuration not stated)	0	0	0	0	42	0
Nc1nccnc1C(=O)OCC(=O)c1ccc[nH]1	0	0	0	0	0	165
O=C(Nc1ccc2c(c1)OCCO2)N1CCN(Cc2ccccc2)CC1	0	0	0	0	31.7	0
O=C([C@H]1O[C@@H](n2ccc(=O)[nH]c2=O)[C@H](O)[C@@H]1O)N(CCC1=CCCCC1)CC1CC1	-	-	0	-	-	0
Cc1ccc(C(=O)/C=C/Nc2cccc([N+](=O)[O-])c2)o1	0	0	0	0	0	0
Cc1cccn2c(=O)c3cc(C(=O)NCc4cccnc4)c(=N)n(C(C)C)c3nc12	0	0	0	0	0	+
COCCNC(=O)CCSc1nc(-c2ccc(OC)cc2)cc(C(F)(F)F)n1	0	0	0	0	35.6	0
Cc1c(C)c2cc(Cl)c(O)c(CN(C)C)c2oc1=O	0	0	0	0	0	+
O=c1c2ccccc2[nH]c2ccccc12	0	0	0	0	0	139
COC(=O)Cn1c(=O)c(C(=O)CCl)c(N)n(Cc2ccccc2)c1=O	0	0	0	0	0	0
CC1=NN(C(N)=S)C(=O)C1N=Nc1c(C)n(C)n(-c2ccccc2)c1=O (configuration not stated)	0	0	0	0	31	0
COc1ccc2cc3cc(C(=O)NCCN4CCN(c5ccccc5F)CC4)oc3nc2c1	0	0	0	0	34.3	+
O=C(NNC(=O)c1cc(S(=O)(=O)N2CCOCC2)ccc1Cl)c1ccc(F)cc1	-	-	0	-	0	0
Cn1c2ccccc2c2cc(/C=N/NC(=O)c3ccccc3F)ccc21	0	0	0	0	47.0	0
COc1ccc(-c2cnnc(N/N=C/c3ccc(O)c(OC)c3)n2)cc1	0	0	0	0	55	0
Cc1c(OCC(=O)N2CCC(C(N)=O)CC2)ccc2c3c(c(=O)oc12)CCCC3	0	0	0	0	0	0
COc1cc(OC)c(-c2sc(Nc3ccccc3)n[n+]2-c2ccc(F)cc2)cc1OC	0	0	0	0	38	0
COc1ccc2c(c1)-c1ccccc1S(=O)(=O)N2C(C)=O	0	0	0	0	0	31
COc1cccc(CN(C)C(=O)c2ccc(S(=O)(=O)Nc3ccccc3C)cc2)c1OC	-	-	0	-	0	0
COc1cc(OC)cc(-c2c(C#Cc3ccsc3)c3cc(-c4ccccc4OC)ccc3n2C)c1	0	0	0	0	39	0
CN(C(=O)CN1C(=O)S/C(=C\c2ccc(F)cc2)C1=O)C1CCS(=O)(=O)C1 (configuration not stated)	0	0	0	0	0	0
CC(C)[C@H](NS(=O)(=O)c1ccccc1)C(=O)OCC(=O)NC(=O)NC1CCCCC1	0	0	0	0	0	0
Cc1ccc2cc3cc(C(=O)NCCCN4CCCC4)oc3nc2c1	0	0	0	0	38.5	127.2
CC1=CN2C(=NC(=O)CC2(C)C(=O)N(CC(=O)NC2CCCC2)Cc2ccc(Cl)cc2)C=C1 (configuration not stated)	0	0	0	0	0	117
SMILES	Mtb bLac sens	UGM FP inh	FadD28 binding	Rv3671c protease	GDH-TPI inh	FBA Mtb inh
O=C(O)CCC(=O)N1CCN(c2ccc(C(=O)c3ccc(F)cc3)cc2)CC1	0	0	0	0	38	0
Clc1nc2sccn2c1/C=N/n1cnc2ccccc21	0	0	0	0	46.9	0
COc1ccc(/C=C/c2cc(-c3ccc(C)cc3)o[n+]2C)cc1	0	0	0	0	54.8	0
O=C(Nc1ccc2c(c1)OCCO2)N1CCN(c2ccccc2)CC1	0	0	0	0	0	0
O=C(Nc1ccc(S(=O)(=O)Nc2ncccn2)cc1)C12CC3CC(CC(Cl)(C3)C1)C2	0	0	0	0	0	0
COc1cccc(C(=O)NCC(=O)N2CCC3(CC2)NCCc2[nH]cnc23)c1OC	0	0	0	0	50.9	0
COc1c(/C=C2\SC(=Nc3ccccc3Cl)NC2=O)cccc1[N+](=O)[O-]	0	0	0	0	0	0
N#Cc1nc(-c2ccco2)oc1N1CCC(C(N)=O)CC1	0	0	0	0	0	124
CCOC(=O)C1CCCN(C(=O)CCCn2nnnc2CN2CCOCC2)C1 (configuration not stated)	-	-	0	-	0	0
COC(=O)c1ccccc1NC(=O)N1CCN(c2ccc(F)cc2)CC1	0	0	0	0	0	0
O=C(c1cnccn1)N(c1ccccc1)C1(C(=O)NC2CCCC2)CCCCC1	0	0	0	0	0	0
COc1cc(/C=C/C(C)=NNc2ccccc2)ccc1O	-	-	0	-	32	0
CC1(C(=O)NS(=O)(=O)C2CC2)CCN(C(=O)CSc2ccccc2)C1 (configuration not stated)	-	-	0	-	0	0
O=C(COc1cc2oc(=O)c3c(c2cc1Cl)CCCC3)NCc1cccnc1	0	0	0	0	0	0
CN(C)c1ccc(C2N3CC4(C)CN2CC(C)(C3)C4O)cc1 (configuration not stated)	0	0	0	0	42	0
OC(Cc1cccc(C=NN2CCOCC2)n1)(C(F)(F)F)C(F)(F)F	-	-	0	-	0	0
CCNC(=O)/C(C#N)=C/c1c(N2CCCCCC2)nc2ccccn2c1=O	0	0	0	0	0	135.2
CC(C)N(C)c1ncnc2c1ncn2[C@H]1CN(CCN2CCOCC2)C[C@@H](CO)O1	-	-	0	-	0	0
O=C(NCCCN1CCOCC1)/C(=C/c1ccc(-c2cccc([N+](=O)[O-])c2)o1)NC(=O)c1ccccc1	-	-	0	-	40	0
O=C1NC(=S)SC1=C1CCCCCC1	0	0	0	0	33	0
CC(=O)Nc1cc2c(cc1Br)-c1ccccc1C2	-	-	0	-	0	0
CCCCC(=O)Nc1cccc(-c2cn3ccccc3n2)c1	0	0	0	0	0	33
O=c1[nH]c(-[n+]2ccc3ccccc3c2)c(/C=N/N=C(\[O-])c2ccccc2)s1	0	0	0	0	30.8	0
Cc1ccc(NC(=O)C(C)SCc2nc3sc4c(c3c(=O)[nH]2)CCCC4)nc1 (configuration not stated)	0	0	0	0	0	0
COC(=O)C12OCC34C(CC5C(C)=C(O)C(=O)CC5(C)C3C(O)C1O)OC(=O)C(OC(=O)C=C(C)C)C24 (configuration not stated)	-	-	0	-	0	0
SMILES	Mtb bLac sens	UGM FP inh	FadD28 binding	Rv3671c protease	GDH-TPI inh	FBA Mtb inh
O=S1(=O)N=C(N(CCO)/N=C/c2ccc(Cl)cc2)c2ccccc21	0	0	0	0	0	0
COc1ccc(/C=N/NC2=NS(=O)(=O)c3ccccc32)cc1OC(C)=O	0	0	-	0	32	0
COc1cc(/C=N/Nc2ccc(C(=O)O)cc2)cc(OC)c1OC	0	0	0	0	41	0
CCNC(=O)C1CCCN(Cc2cc(C(F)(F)F)ccc2Cl)CC1 (configuration not stated)	-	-	0	-	0	0
CCOc1ccc(C(=O)NCC(=O)OCC(=O)N2C(C)CCCC2C)cc1 (configuration not stated)	0	0	0	0	0	0
COc1ccc(C(C#N)N2CCCCC2)cc1OC (configuration not stated)	0	0	0	0	0	0
